# Screening data (PubChem)
# Sa ugtP lethal = growth inhibition of ugtP-null S. aureus, primary screen, RN4220 ugtP deletion, OD600. 16 h. growth inhibition, % (no concentration beside the values). 330,000 compounds, 0.54% hits. AID 1259309, 2017; in the data active = growth inhibition above about 68%
# PfHsp40 yeast = rescue of yeast from PfHsp40 toxicity, primary screen, S. cerevisiae, ATP luminescence. S. cerevisiae expressing PfHsp40, growth rescue. growth rescue, % at 12.5 µM. 340,000 compounds, 0.68% hits. AID 504582, 2011; in the data active = growth rescue above about 28%, passing the limit was not always enough;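 also: yeast W303a lacking pdr1 and pdr3 grown in galactose medium; growth measured after three days at 30 °C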
# Sa RN4220 lethal = growth inhibition of S. aureus RN4220, primary screen, OD600 | inhibition, % (no concentration beside the values) | 16 h | 330,000 compounds, 0.33% hits; in the data active = inhibition above about 85%
# SSB-PriA inh = inhibitors of Klebsiella pneumoniae PriA binding to SSB C-terminal tail, primary screen, biochemical, AlphaScreen; PriA–SSB C-terminal tail interaction (Klebsiella pneumoniae); AlphaScreen SSBct-PriA binding, biotinylated peptide; inhibition, % at 33 µM; 430,000 compounds, 0.6% hits; AID 1272365, 2023; in the data active = inhibition mostly above about 37%, no sharp cut-off; inactive = mostly below about 20%
# Mtb hypoxia rep = PubChem AID 1159583 | M. tuberculosis hypoxia-regulated fluorescent reporter, fluorescence | 300,000 compounds, 0.1% hits | fluorescence inhibition, % (concentration not given with the values); in the data active = fluorescence inhibition mostly above about 23%, no sharp cut-off; inactive = mostly below about 17%
# VHR inh abs = VHR1 phosphatase inhibitors, primary screen, biochemical, absorbance, uHTS; recombinant VHR phosphatase, pNPP absorbance; inhibition, % at 13.3 µM; 290,000 compounds, 0.52% hits; AID 1654, 2009; in the data active = inhibition above about 50%
# Target sequence (P51452 whole entry, looked up): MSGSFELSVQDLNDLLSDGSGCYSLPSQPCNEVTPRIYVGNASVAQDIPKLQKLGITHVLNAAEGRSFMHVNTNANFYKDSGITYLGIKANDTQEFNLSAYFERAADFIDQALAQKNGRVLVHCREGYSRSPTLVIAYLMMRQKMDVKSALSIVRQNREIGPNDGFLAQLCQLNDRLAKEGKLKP
# Numbers stand for hits; - = inactive; ? = inconclusive; . = not tested or not shown; ! = not active in a repeat. Compounds with a hit are over-represented: about 1.8% of the library has one in this group of screens.
SMILES,Sa ugtP lethal,PfHsp40 yeast,Sa RN4220 lethal,SSB-PriA inh,Mtb hypoxia rep,VHR inh abs
O=C(Oc1cccc2cccnc12)c1ccco1,-,-,-,-,-,-
O=C(NCc1cccs1)NCC(O)(c1ccccc1)C1CC1 (stereo unspecified),.,.,.,-,.,.
Cn1c(O)c(C=CC=Nc2ccccc2)c(=O)n(C)c1=S,.,.,.,-,.,.
CCOC(=O)c1c(P(=O)(N2CCOCC2)N2CCOCC2)noc1N,-,-,-,-,-,53
CCOc1ccc(NC(=O)CSc2cc(C)c(C#N)c3nc4ccccc4n23)cc1,.,.,.,-,.,.
COc1ccccc1-n1nnc(C(=O)Nc2nc(C)cc(C)n2)c1-c1ccncc1,.,.,.,-,.,.
CCOC(=O)c1c(C)[nH]c(C)c1C(=O)COC(=O)c1ccc([N+](=O)[O-])s1,-,-,-,-,-,.
O=C(c1nnn(-c2ccc(F)cc2)c1-c1ccncc1)N1CCN(c2ccccc2Cl)CC1,.,.,.,-,.,.
O=C(O)c1ccccc1N=Nc1c(O)[nH]c(=O)[nH]c1=O,-,-,-,-,-,-
CCOC(=O)C1CCN(C(=O)c2ccc(COc3cccc4c3OC(C)(C)C4)cc2)CC1,.,.,.,-,.,.
CCN(CC)CCN(C(=O)c1ccc(S(=O)(=O)N(C)Cc2ccccc2)cc1)c1nc2cc3c(cc2s1)OCCO3,.,.,.,-,.,.
N=C(N)c1ccc(N=Nc2c(O)ccc3c2[nH]c2ccccc23)cc1,.,-,.,82,.,.
O=C1C=C(NC(=O)Nc2ccc(Cl)c(Cl)c2)CCC1,100,-,100,-,-,-
CCOc1ncccc1C(=O)N(C)CC(=O)Nc1ccc(C)cc1,-,-,-,-,.,-
c1ccc(Cn2ncc3ccccc32)cc1,-,-,-,-,-,-
NC(=O)CSc1ccc(-c2ccc(Br)cc2)nn1,.,.,.,-,.,.
COCC(=O)N1CCCc2ccc(NS(=O)(=O)c3cccc(F)c3)cc21,.,.,.,-,.,.
S=C(NNc1ccnc2cc(Cl)ccc12)Nc1ccc(Cl)cc1Cl,-,-,90,-,-,-
CCN(CC)CCN(C(=O)c1cc2ccccc2cc1OC)c1nc2ccc(F)cc2s1,-,-,-,47!,-,-
O=C(O)c1cccc(-n2sc3ccccc3c2=O)c1,.,52,.,-,.,.
Cn1cnnc1SCc1ccc(F)c2ccccc12,-,-,-,-,-,-
Cc1nc(Nc2ccc(Cl)c(Cl)c2)sc1C(=O)Nc1ccccc1,99,103,93,-,-,-
CC(Oc1ccc(F)cc1)C(=O)Nc1nc(-c2ccccn2)cs1 (stereo unspecified),-,-,-,57,-,.
CCN(CC)CCN(C(=O)Cc1cccc2ccccc12)c1nc2cc3c(cc2s1)OCO3,.,.,.,35,.,.
CCOC(=O)c1c(-c2ccc(OC)c(OC)c2)csc1NC(=O)CNCCCN1CCOCC1,.,.,.,-,.,.
SMILES,Sa ugtP lethal,PfHsp40 yeast,Sa RN4220 lethal,SSB-PriA inh,Mtb hypoxia rep,VHR inh abs
COc1ccc2c(c1)C(=O)CCC2c1ccccc1 (stereo unspecified),-,?,-,-,-,-
CCOc1ccc(S(=O)(=O)N=C(Nc2ccc(C)c(S(=O)(=O)N3CCOCC3)c2)c2ccccc2)cc1,.,.,.,-,.,.
Cc1cccc2sc(N(CCCn3ccnc3)C(=O)c3ccco3)nc12,.,.,.,45,.,.
COc1ccc(CN2CCN(Cc3cc4ccccc4o3)CC2CCO)cc1C (stereo unspecified),-,-,-,-,-,59
COc1ccc(OC)c(N(CC(=O)NC2CC3CCC2C3)S(=O)(=O)c2ccccc2)c1 (stereo unspecified),-,-,-,-,-,59
CC(=O)OCC1=C(C(=O)O)N2C(=O)C(NC(=O)COc3ccc(F)cc3)C2SC1 (stereo unspecified),101,-,100,-,37,.
COc1cc(CNc2ccc(CNc3ncn[nH]3)cc2)ccc1OCC(=O)NC(C)(C)C,.,-,.,-,.,-
Fc1ccc(CON=CC2=C(Cl)c3ccccc3CC2)cc1,99,.,-,-,.,.
CC(C)C(=O)N1CCCc2ccc(NC(=O)C(=O)NCC3(c4cccs4)CCCC3)cc21,.,.,.,-,.,.
CC(=O)c1cc(C(=O)OCC(=O)Nc2ccccc2F)c2ccccn12,.,.,.,-,.,.
CCn1c(SCC(=O)Nc2ccccc2C(=O)OC)nc2c(-c3ccccc3)c[nH]c2c1=O,.,.,.,-,.,.
CCC(=O)c1ccc(OCC(=O)Nc2ccc(S(=O)(=O)Nc3cc(C)nc(C)n3)cc2)cc1,-,-,-,-,-,.
CN(C)CCN(C(=O)c1ccc2ccccc2c1)c1nc2ccc(F)cc2s1,-,-,-,44!,-,-
O=C(Nc1ccc(C2=NCCN2)cc1)c1ccc(C(=O)Nc2ccc(C3=NCCN3)cc2)c(Cl)c1,.,234,.,-,.,-
COc1ccc(-c2csc3nc(-c4ccc(C)cc4)oc(=O)c23)cc1OC,-,-,-,-,-,92
C[C@@]12C(=O)Nc3ccc(Cl)cc3C(=O)N1[C@H]1c3ccccc3OC[C@@H]1[C@@H]2c1ccccc1,.,118,.,-,.,.
O=S(=O)(c1cccc(Cl)c1)N1CCN(S(=O)(=O)c2ccc3c(c2)OCCO3)CC1,-,43,-,-,-,.
O=c1ccc(-c2ccccc2)nn1Cc1ccc(Cl)cc1Cl,.,.,.,-,.,.
CCn1c(=O)c(C(=O)NNC(=O)c2ccccc2F)c(O)c2ccccc21,-,-,-,-,-,-
Cc1cccc(NCc2ccc(O)c3ncccc23)c1C,-,-,-,60,-,-
O=Cc1ccc(O)c2ncccc12,-,628,-,94,-,-
O=S(=O)(NCCOc1ccc2nnc(-c3ccccc3)n2n1)c1ccc(F)c(Cl)c1,.,.,.,-,.,.
O=C(CCc1ccc(C(F)(F)F)cc1)N(CCc1cccs1)Cc1ccco1,.,.,.,-,.,.
N#Cc1ccc(-c2nc3ccc(Br)cc3c(=O)n2O)cc1,-,-,-,-,-,-
O=[N+]([O-])c1ccc(O)c(C=NNc2nn[nH]n2)c1,87,.,95,-,-,.
CC(NC(=O)COC(=O)c1ccc(N2CCCC2=O)cc1)c1ccc(F)cc1 (stereo unspecified),-,-,-,-,33,.
COc1cc(C(=O)Nc2nc(-c3cccs3)cs2)cc(OC)c1OC,-,41,-,-,-,-
Sc1n[nH]c(-c2ccccn2)n1,.,.,.,113,.,.
O=c1nc(SCc2ccc([N+](=O)[O-])cc2)c2c(n1Cc1ccco1)CCCC2,.,.,.,-,.,.
CCOc1ccc(NC(=O)Nc2ccc(Br)cn2)cc1,-,-,-,82,-,-
